In PubChem BioAssay (NCI):
Where “and” joins values, the source holds several entries; their conditions need not be identical. Equal values may be shown once. Compounds without any hit were thinned out: in the full panel of roughly 83,000, 20% have a hit.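 Note: values are percent growth. 100 is the growth of untreated cells, values between 100 and 0 indicate rising inhibition; between -100 and 0 indicates cell death.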 Calls of active or inactive are those of the source. Rule for the calls: active = growth percent below 10; inactive = the rest.

Experiments:
Test in all cases: NCI-60 one-dose screen, 48 h (100 = growth as untreated, 0 = no growth, -100 = all killed)
Conditions in all cases: 10 µM unless noted
[1] = system: NCI-H23 lung
[2] = system: NCI-H226 lung
[3] = system: NCI-H322M lung
[4] = system: HOP-62 NSCLC
[5] = system: NCI-H460 lung
[6] = system: HOP-92 NSCLC
[7] = system: NCI-H522 lung
[8] = system: 786-0 renal
[9] = system: COLO 205 colon
[10] = system: DU-145 prostate
[11] = system: K-562 leukemia
[12] = system: MALME-3M melanoma
[13] = system: MDA-MB-231 breast
[14] = system: RXF 393 renal
[15] = system: SF-268 CNS
[16] = system: SF-295 CNS
[17] = system: SF-539 CNS
[18] = system: UACC-257 melanoma
[19] = system: M14 melanoma
[20] = system: A549/ATCC NSCLC

SMILES	growth [1]	growth [2]	growth [3]	growth [4]	growth [5]	growth [6]	growth [7]	growth [8]	growth [9]	growth [10]	growth [11]	growth [12]	growth [13]	growth [14]	growth [15]	growth [16]	growth [17]	growth [18]	growth [19]	growth [20]
CCOC(=O)c1ccncc1	109% (inactive)	91.3% (inactive)	106% (inactive)	98.5% (inactive)	104% (inactive)	108% (inactive)	98.3% (inactive)	106% (inactive)	103% (inactive)	104% (inactive)	99.3% (inactive)	113% (inactive)	110% (inactive)	107% (inactive)	101% (inactive)	96.2% (inactive)	108% (inactive)	116% (inactive)	102% (inactive)	
C/C(=C\c1ccccc1)C(O)C(=O)c1nc2ccc([N+](=O)[O-])cc2[nH]c1=O (configuration not stated)	104% (inactive)	88% (inactive)	90.3% (inactive)	81.4% (inactive)	94.7% (inactive)	78.9% (inactive)	48.1% (inactive)	101% (inactive)	111% (inactive)	105% (inactive)	85.8% (inactive)	109% (inactive)	90.8% (inactive)	109% (inactive)	98.1% (inactive)	93.3% (inactive)	102% (inactive)	81.2% (inactive)	92.3% (inactive)	
CC1=CC(=O)C=CC1=Nc1ccc(N(C)C)cc1	87% (inactive) and -21.1% (active)	95.6% (inactive) and 70.4% (inactive)	99.2% (inactive) and 88.2% (inactive)	92.4% (inactive) and 72% (inactive)	103% (inactive) and 70.1% (inactive)	81.2% (inactive) and 7.79% (active)	29.9% (inactive)	95.2% (inactive) and 76% (inactive)	71.1% (inactive) and -30.2% (active)	107% (inactive) and 71.8% (inactive)	62% (inactive) and 7.74% (active)	112% (inactive) and 66.4% (inactive)	87.1% (inactive)	93.2% (inactive) and 50.6% (inactive)	93.9% (inactive) and 66.9% (inactive)	84.7% (inactive) and 65.6% (inactive)	94.1% (inactive) and 44.5% (inactive)	82% (inactive)	93.5% (inactive) and 41.1% (inactive)	
O=C(O)c1cc(=O)[nH]c(=O)[nH]1	104% (inactive) and 4.68% (active)	102% (inactive) and 95% (inactive)	89.8% (inactive) and 97.5% (inactive)	115% (inactive) and 107% (inactive)	111% (inactive) and 91.4% (inactive)		89.7% (inactive) and 18.9% (inactive)	96.5% (inactive) and 103% (inactive)	99.6% (inactive) and 89.3% (inactive)	116% (inactive) and 104% (inactive)	106% (inactive) and 115% (inactive)	89.1% (inactive) and 116% (inactive)	97.2% (inactive) and 96.3% (inactive)	118% (inactive)	112% (inactive) and 100% (inactive)	101% (inactive) and 124% (inactive)	104% (inactive) and 80.5% (inactive)	103% (inactive)	102% (inactive) and 111% (inactive)	
COC(=O)C(Cc1cn(C(C)=O)c2ccccc12)P(=O)(OC)OC (configuration not stated)	98.5% (inactive)	91.5% (inactive)	101% (inactive)	93.3% (inactive)	98.1% (inactive)	98.8% (inactive)	103% (inactive)	105% (inactive)	105% (inactive)	109% (inactive)	102% (inactive)	96.1% (inactive)	97.9% (inactive)	116% (inactive)	96.3% (inactive)	97.1% (inactive)	97.3% (inactive)	110% (inactive)	91.9% (inactive)	
O=C(c1ccc(Cl)cc1)C1C(c2ccccc2)C1[N+](=O)[O-] (configuration not stated)	84.6% (inactive)	97.2% (inactive)	89.8% (inactive)	98% (inactive)	104% (inactive)	80.9% (inactive)	101% (inactive)	98.8% (inactive)	111% (inactive)	105% (inactive)	92.7% (inactive)	104% (inactive)	91.2% (inactive)	106% (inactive)	98.1% (inactive)	103% (inactive)	103% (inactive)	105% (inactive)	102% (inactive)	
Nc1ccccc1SC(CC(=O)c1ccccc1)c1cccc([N+](=O)[O-])c1 (configuration not stated)	87.1% (inactive) and 90.4% (inactive)		113% (inactive) and 96.1% (inactive)	95.3% (inactive) and 95.4% (inactive)	105% (inactive) and 100% (inactive)	95.9% (inactive)	84.4% (inactive) and 73.3% (inactive)	113% (inactive) and 91.8% (inactive)	102% (inactive) and 109% (inactive)	113% (inactive) and 85.5% (inactive)	61% (inactive) and 7.1% (active)	123% (inactive) and 86.7% (inactive)	86.4% (inactive) and 99.6% (inactive)	104% (inactive) and 94.7% (inactive)	101% (inactive) and 83.9% (inactive)	83.1% (inactive) and 92.3% (inactive)	99.6% (inactive) and 105% (inactive)	95% (inactive) and 87.7% (inactive)	114% (inactive) and 89.9% (inactive)	95.1% (inactive) and 78.7% (inactive)
OCCSc1ccc(Cl)cc1	112% (inactive) and 102% (inactive)	116% (inactive) and 99.3% (inactive)	114% (inactive) and 96% (inactive)	108% (inactive) and 76.1% (inactive)	108% (inactive) and 107% (inactive)	101% (inactive) and 97.7% (inactive)	101% (inactive) and 76.5% (inactive)	108% (inactive) and 95.7% (inactive)	117% (inactive) and 104% (inactive)	125% (inactive) and 107% (inactive)	112% (inactive) and 136% (inactive)	117% (inactive) and 83.8% (inactive)	115% (inactive) and 99.5% (inactive)	114% (inactive) and 108% (inactive)	124% (inactive) and 101% (inactive)	94.9% (inactive) and 101% (inactive)	108% (inactive) and 91.7% (inactive)	114% (inactive) and 97.2% (inactive)	107% (inactive) and 94.2% (inactive)	
CC(C)(C)OC(=O)CC1(O)CCCCC1	101% (inactive)	93.7% (inactive)	111% (inactive)	114% (inactive)	103% (inactive)	86.1% (inactive)	102% (inactive)	101% (inactive)	109% (inactive)	112% (inactive)	114% (inactive)	117% (inactive)	95.8% (inactive)	108% (inactive)	104% (inactive)	100% (inactive)	108% (inactive)	109% (inactive)	108% (inactive)	
O=[N+]([O-])c1cccc2ccc(N/N=C/c3ccccc3O)nc12	72.4% (inactive) and 98.3% (inactive)	83.4% (inactive) and 99.5% (inactive)	88.2% (inactive) and 94.8% (inactive)	85% (inactive) and 97.9% (inactive)	91.9% (inactive) and 98.4% (inactive)	67.7% (inactive) and 77.7% (inactive)	78.6% (inactive) and 89.2% (inactive)	102% (inactive) and 85.9% (inactive)	68.1% (inactive) and 111% (inactive)	88.7% (inactive) and 107% (inactive)	19.9% (inactive) and 49.1% (inactive)	96.2% (inactive) and 100% (inactive)	72.6% (inactive) and 84.5% (inactive)	84.6% (inactive)	106% (inactive) and 99.2% (inactive)	104% (inactive) and 102% (inactive)	90.9% (inactive) and 101% (inactive)	92.1% (inactive) and 85.4% (inactive)		
N=C(N=C(N)N)N1CCOCC1	103% (inactive) and 90.8% (inactive)	99.3% (inactive) and 98.3% (inactive)	95.4% (inactive) and 112% (inactive)	94.7% (inactive) and 106% (inactive)	99.8% (inactive) and 102% (inactive)		94.7% (inactive) and 107% (inactive)	104% (inactive) and 95.6% (inactive)	104% (inactive) and 107% (inactive)	102% (inactive) and 106% (inactive)	106% (inactive) and 112% (inactive)	90.6% (inactive) and 108% (inactive)	104% (inactive) and 99.2% (inactive)	111% (inactive)	104% (inactive) and 102% (inactive)	110% (inactive) and 96.9% (inactive)	105% (inactive) and 95.9% (inactive)	107% (inactive) and 104% (inactive)	91.1% (inactive) and 97.2% (inactive)	103% (inactive) and 94.2% (inactive)
